# HepG2 viability: HepG2 cytotoxicity, counter-screen for TGF-b inhibitors | HepG2 CAGA-GFP viability, ATP luminescence, 18 h | Potency, µM (highest dose often 46.1 µM), without a hit: top-dose activity change, negative = cytotoxicity, usual class: cytotoxic | 410,000 tested, 0.76% active | AID 588856
#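 HepG2 CAGA-GFP cells (1000/well, DMEM with 1% FBS) received compound, then TGF-beta at 500 pg/mL final, and were incubated 18 hours at 37 degrees C. Viability was read by CellTiter-Glo luminescence. Media-only wells were set as complete cell-killing and DMSO as no toxicity.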
# TGFb SMAD3 inh: blocks TGF-b signaling; HepG2 CAGA-GFP TGF-b/SMAD3 reporter, GFP fluorescence, 18 h; TGF-beta stimulated, 500 pg/mL final; Potency, µM (titrated, usually from 46.1 µM), inactives show at the top dose activity, negative = inhibition, usual class: inhibitors; 410,000 tested, 1.2% active; note: % is set by controls: 0 for no effect and ±100 for the full control effect; nearly all actives have a fitted effect of over 65% in size
#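 Inhibition of TGF-beta-driven CAGA-GFP reporter expression in HEPG2 cells is measured by cellular GFP fluorescence after 18 h stimulation with 500 pg/mL recombinant TGF-beta in 1% FBS medium at 37 degrees C.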
# HTT ATP protect: Huntington cell model cytoprotection by ATP luminescence | PC12 HTT-Q103 induced, cytoprotection, ATP luminescence, 40 h | Potency, µM (highest dose often 56.4 µM), inactives show cytoprotection (ATP increase), actives largely listed as activators | 230,000 tested, 0.14% active | AID 1471; note: % of control where 0% means no effect; nearly all actives have a fitted effect of over 45% in size
#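 Compounds added alongside 100 nM tebufenozide, which induces toxic Q103 huntingtin exon 1-GFP in stable PC12 cells; surviving cells quantified by luminescent ATP measurement. Medium: phenol red-free DMEM, 5% equine and 5% calf serum.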
# HttQ103 aggreg: mutant huntingtin aggregation inhibition. PC12 HttQ103-GFP aggregates, Acumen cytometry, 40 h. AID 1688. 220,000 tested, 1.1% active. Potency, µM (series often up to 46.1 µM), for the others: at the top dose activity change, negative = inhibition, most hits filed as inhibitors; note: % is set by controls: 0 for no effect and ±100 for the full control effect; nearly all actives have a fitted effect of over 60% in size
#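 Compounds (qHTS titration) were added to PC12 cells expressing an ecdysone-driven HTT exon 1 Q103–GFP fusion after induction with 100 nM tebufenozide. Aggregate formation was measured as GFP objects in cell lysates.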
# S2 tox: viability counter-screen for ATXN expression inhibitors; S2 cells (HEK-293 line with an ATXN2-luciferase reporter) viability, CellTiter-Fluor protease fluorescence, 24 h; Potency, µM (doses to about 56.7 µM), hits mostly cytotoxic; 400,000 tested, 0.49% active; AID 651635; note: nearly all actives have a fitted effect of over 40% in size
# ATXN2 expr inh: ATXN2 expression inhibition; HEK-293 ATXN2-luciferase reporter, luminescence, 24 h; 360,000 tested, 0.72% active; Potency, µM (doses to about 57 µM), for inactives: top-dose activity change, negative = inhibition, hits mostly inhibitors; note: % is set by controls: 0 for no effect and ±100 for the full control effect; nearly all actives have a fitted effect of over 55% in size
#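 qHTS (up to 57 uM final) was run with 24 h compound exposure of reporter cells at 37 °C. Each well was multiplexed: SteadyGlo luminescence measured ATXN2-luciferase expression after a fluorogenic Gly-Phe-AFC viability readout (25 uM final).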
# * marks the source's active call; other numbers are inactive results; i = inactive; ? = inconclusive; · = not tested or not shown; [ ] = remark or other dose. Compounds with a hit are over-represented: about 2.8% of the library has one in this group of screens. Calls come from the whole dose curve; as a rule, active = well fitted curve in the direction sought with a large enough effect; inconclusive = small, poorly fitted or top-dose-only effect, or another doubt; inactive = no such curve, though single readings can be large; an effect the other way counts as inactive or inconclusive. Potency is the fitted concentration of half-maximal effect.
SMILES,HepG2 viability,TGFb SMAD3 inh,HTT ATP protect,HttQ103 aggreg,S2 tox,ATXN2 expr inh
COc1ccc(O)c(CN2CCOc3c(cc(-c4cccc(OC)n4)cc3OC)C2)c1,·,·,·,·,i,·
O=C(Oc1cccc2cccnc12)c1cccc([N+](=O)[O-])c1,-12%,-16%,-47%[10 µM],-26%[9.22 µM],i,5%
O=C(c1ccccc1)c1nn(-c2ccc(Cl)cc2)c(=O)cc1C(F)(F)F,-6%,?,-119%,?,?,11µM*
COc1ccc(-n2c(CNC(=O)c3c(-c4ccccc4)noc3C)nnc2SC)cc1,·,·,·,·,i,·
CCCC1=[N+](CC)CCn2c(C)ccc21,4%,-8%,31%[10 µM],11µM*,i,7%
O=C(NCCc1ccccc1)C1CC(=O)N(C2CCCCCC2)C1 (stereo not drawn),-6%,9%,-5%[0.074 µM],-6%,i,2%
CC(C)(C)c1ccc(/C=C(\c2nc3ccccc3[nH]2)S(=O)(=O)c2ccccc2)cc1,-51%,16µM*,·,·,20µM*,16µM*
Cc1cccc2sc(NNC(=O)c3ccc(S(=O)(=O)N4CCCC(C)C4)cc3)nc12 (stereo not drawn),-61%,13µM*,·,?,i,?
COc1ccccc1-c1ccnc(-n2ncc(C(=O)NCC3(N4CCOCC4)CCCC3)c2C)n1,·,·,·,·,i,·
O=C(C[C@H]1C/C=C\CC[C@H](Cc2ccc(F)cc2)C(=O)O[C@@H](c2ccccc2)CNC1=O)N[C@H](CO)Cc1ccccc1,-66%,?,·,·,?,0%
O=C(NCCN1CCOCC1)c1cnn(-c2nccc(-c3ccccc3C(F)(F)F)n2)c1C1CC1,·,·,·,·,i,·
Nc1nc(Cl)nc2c1ncn2[C@@H]1O[C@@H](CO)[C@@H](O)[C@H]1O,·,·,-40%[1.9 µM],·,·,·
COc1ccc(OC)c(C2OCCC=CC2C)c1 (stereo not drawn),·,·,0%[10 µM],·,·,·
Cc1c(C(=O)N(C)CC2CCCN(C)C2)cnn1-c1nccc(-c2ccco2)n1 (stereo not drawn),·,·,·,·,i,·
O=C(Nc1cccc(-c2cn3cccnc3n2)c1)c1cc(Br)ccc1Cl,-16%,23%,·,·,i,-16%
N#C/C(=C/c1ccc(Sc2nc3ccccc3[nH]2)o1)c1cccc(F)c1,-19%,?,1%,?,i,?
CCOc1ccc(CNC(=O)c2ccc(Sc3ccc(Cl)cc3)c(NC(C)=O)c2)cc1,-19%,?,21%[10 µM],?,i,?
Cc1oc(-c2ccccc2NS(C)(=O)=O)nc1CN(C)Cc1ccc(Cl)cc1,·,·,·,·,i,·
COc1ccc(-c2cc(C(=O)Nc3sc4c(c3C#N)CCCC4)c3ccccc3n2)cc1,-18%,-18%,-3%[10 µM],-12%,i,3%
Cc1cccc(/C=N/NC(=O)c2ccc(NC(=O)c3ccc(Cl)cc3)cc2)n1,-69%,13µM*,·,·,i,-23%
c1ccc(-c2cc(-c3nc(-c4ccccn4)no3)c3ccccc3n2)cc1,-30%,-16%,-17%,·,i,4%
CC(C)c1ccc(/C(C(=O)O)=C(\O)C(=O)O)cc1,·,·,-4%[10 µM],·,·,·
Cc1cc(C)cc(CN2CCOc3ccc(CN4CCC(O)(c5cccnc5)CC4)cc3C2)c1,·,·,·,·,i,·
CN1OC[C@@H]2CN(Cc3ccccc3)[C@H](c3cccc(-c4ccc(C#N)cc4)c3)C[C@@H]21,-30%,10µM*,·,·,i,-16%
Oc1cccc2cc(Nc3ccccc3)cnc12,0%,3.5µM*,·,·,?,7.1µM*
SMILES,HepG2 viability,TGFb SMAD3 inh,HTT ATP protect,HttQ103 aggreg,S2 tox,ATXN2 expr inh
c1ccc2c(N=NN3CCCCC3)ccnc2c1,-16%,-1%,·,·,·,·
COc1ccc(C(=O)NC(=S)N(Cc2ccccc2)Cc2ccccc2)cc1,-24%,?,12%,10µM*,i,-37%
C=CCSc1nnc(NC(=O)c2cccc(S(=O)(=O)N(C)c3ccccc3)c2)s1,-1%,?,-18%[0.074 µM],10µM*,i,0%
CCC(CC)C1C(C#N)=C(N)Oc2n[nH]c(-c3ccccc3)c21 (stereo not drawn),8.9µM*,?,-11%,24%,i,?
CC(C)OCCCNc1ncnc2c1[nH]c1ccccc12,-28%,-31%,19%[1.9 µM],7.1µM*,?,-23%
O=C(NCc1nnc2n1CCN(Cc1cc3c(cc1Cl)OCO3)CC2)C1CCOC1 (stereo not drawn),·,·,·,·,i,·
COc1cc(OC)cc(-c2cc3nc(C)c(CCC(=O)NC(C)CCc4ccco4)c(C)n3n2)c1 (stereo not drawn),4%,-8%,-18%,-2%,i,?
O=C(CCn1cnc2ccccc2c1=O)Nc1cccc(Cl)c1Cl,1%,-14%,-31%,-2%,0.16µM*,·
COc1ccc(CCNc2cc(N3CCN(C(=O)c4ccccc4F)CC3)ccc2[N+](=O)[O-])cc1OC,-14%,-10%,-43%,4µM*,i,-19%
CC(C)(C)C1CCc2[nH]nc(C(=O)O)c2C1 (stereo not drawn),-6%,-11%,3.5µM*,-8%,i,-6%
COc1ccc(OC)c(NC(=O)CSc2c3c(nc4ccccc24)CCCC3)c1,13µM*,?,·,·,·,?
O=C(Nc1cccc(C(F)(F)F)c1)C(SCCO)c1ccccc1 (stereo not drawn),-4%,-15%,-5%[10 µM],-7%,i,4%
COC(=O)C1=C(C)NC(C)=C(C(=O)OCC(C)C)C1c1ccccc1[N+](=O)[O-] (stereo not drawn),-45%,18µM*,-102%,-5%,?,?
COc1ccc(C(=O)c2no[n+]([O-])c2C(=O)c2ccc(OC)cc2)cc1,-95%,?,-197%[0.074 µM],?,28µM*,?
Cc1cccc2sc(N(Cc3cccnc3)C(=O)C3CCCCC3)nc12,-41%,10µM*,·,·,·,·
CCN1CNC(=S)N(CCc2ccccc2)C1,-1%,7%,8%[10 µM],11%,i,-12%
Cc1sc2nc(C(C)C)nc(SCC(=O)N3CCN(C(=O)c4ccco4)CC3)c2c1C,-13%,-50%,0%,-11%,·,32µM*
CC(C)CCNc1nc2c(c(=O)n(Cc3cccc(F)c3)c(=O)n2C)n1C,-32%,-13%,-25%,25µM*,i,-20%
CN(C)c1nc2cc3c(cc2cc1CN(CC1CCCO1)C(=O)/C=C/c1cccs1)OCO3 (stereo not drawn),·,·,·,·,i,·
COc1ccc(-n2c(NC(=O)c3ccco3)c(C#N)c3nc4ccccc4nc32)cc1,-1%,0%,-12%,13%,·,-3%
CC1(C)CNc2cc(NC(=O)c3cccnc3NCc3ccncc3)ccc21,·,·,·,·,·,1%
O=C(c1ccc(Cl)nc1)c1cccs1,20%,18%,-3%[10 µM],-10%[9.22 µM],i,-13%
COC(=O)CCn1nnc(-c2ccc(C(C)C)cc2)n1,2%,-3%,-34%[10 µM],4%,i,0.5µM*

# Screening results deposited in PubChem BioAssay by National Center for Advancing Translational Sciences (NCATS).
